Experimental findings from PubChem BioAssay AID624273 (Broad Institute, 2012) are described below.

About 230 (23%) of roughly 1,000 compounds were called active. About 1% were inconclusive and are not listed. The list shows a part of the results. Potency and affinity values are given separately. Unmarked numbers belong to inactive results. How the calls were made is not given here.

This test deals with Long-chain-fatty-acid--AMP ligase FadD28 (Mycobacterium tuberculosis (strain ATCC 25618 / H37Rv)) (UniProt P9WQ59). The test is described as follows: inhibitors of FadD28 bisubstrate probe binding, dose response, biochemical, fluorescence polarization, cherry-pick (AID 624273). The conditions noted are these: series mostly up to 50 µM; activity change, negative = inhibition: at the top concentration. (In general: In fluorescence polarisation assays a small probe gives low polarisation when free and higher when bound to something large.)
Long-chain-fatty-acid--AMP ligase FadD28 (Mycobacterium tuberculosis (strain ATCC 25618 / H37Rv)), sequence (P9WQ59 whole entry, looked up): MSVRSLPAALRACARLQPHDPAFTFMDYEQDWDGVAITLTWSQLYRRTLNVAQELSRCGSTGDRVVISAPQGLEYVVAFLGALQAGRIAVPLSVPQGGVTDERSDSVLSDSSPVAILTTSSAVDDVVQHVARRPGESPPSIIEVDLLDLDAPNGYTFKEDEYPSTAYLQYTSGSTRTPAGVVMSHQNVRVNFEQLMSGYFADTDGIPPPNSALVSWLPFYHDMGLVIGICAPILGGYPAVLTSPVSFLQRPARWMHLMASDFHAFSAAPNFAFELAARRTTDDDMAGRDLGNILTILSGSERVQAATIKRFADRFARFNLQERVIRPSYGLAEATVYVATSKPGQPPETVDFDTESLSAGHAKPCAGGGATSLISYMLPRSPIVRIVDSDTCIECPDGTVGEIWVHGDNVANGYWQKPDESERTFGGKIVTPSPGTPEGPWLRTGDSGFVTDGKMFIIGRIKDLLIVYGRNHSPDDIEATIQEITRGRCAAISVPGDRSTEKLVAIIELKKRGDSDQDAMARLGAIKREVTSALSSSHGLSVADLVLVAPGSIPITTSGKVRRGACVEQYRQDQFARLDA
As to `COc1ccc(NC(=O)Nc2c(O)ccc3ccccc23)cc1`, the “activity change, negative = inhibition” value was -0.573%.

As to `CCN(CC)S(=O)(=O)c1ccc(NC(=O)COC(=O)c2cc(S(=O)(=O)Nc3ccc(OC)cc3)ccc2O)cc1`, the “activity change, negative = inhibition” value is 0.508%. For the compound `Cc1[nH]n(-c2ccccc2)c(=O)c1N=Nc1c(Cl)cccc1Cl`, the “activity change, negative = inhibition” value was -38.3%.

For the compound `Cc1ccc(-n2cc(CNC(C)Cn3cncn3)c(-c3ccc(F)cc3)n2)cc1` (stereo not drawn), the “activity change, negative = inhibition” value was 1.98%. Consider `Cc1cccc(CN2C(=O)N/C(=C/c3cc(C)n(-c4cc(C)ccn4)c3C)C2=O)c1`, for which the “activity change, negative = inhibition” value was -9.35%. For `O=C(O)CCC(=O)NC1CCCCC1`, the “activity change, negative = inhibition” value was -7.09%.

In the case of `COc1ccc(NC(=O)CSc2n[nH]c(-c3ccco3)n2)cc1`, the “activity change, negative = inhibition” value is -9.4%.

Turning to `O=C1C(=O)c2cccnc2-c2ncccc21`, the “activity change, negative = inhibition” value was 1.68%.

Regarding `CC(=O)C1C(c2cccc([N+](=O)[O-])c2)C2C(C)=NN=C2CC1(C)O` (stereo not drawn), the “activity change, negative = inhibition” value is -4.31%. With `COc1ccc(N2CCN(S(=O)(=O)c3ccc(-c4cc(C)no4)s3)CC2)cc1`, the “activity change, negative = inhibition” value was -3.6%. Then `COc1ccc(/C=N/N(Cc2ccccc2)c2ccccc2)cc1O`, with -11.5%; and `Cc1ccc(S(=O)(=O)N2CCC(C(=O)NCCCN3CCOCC3)CC2)cc1C`, with -6.5%; and `COc1cc(/C=C2\SC(=S)N(NC(=O)c3ccc(O)cc3)C2=O)ccc1O`, with 2.07%.

For the compound `C=CCn1c(-c2cccn(Cc3ccc(Cl)cc3)c2=O)n[nH]c1=S`, the “activity change, negative = inhibition” value is -6.45%.

For `O=C(O)c1ccc(N2CC3CC(C2)c2cccc(=O)n2C3)c(NS(=O)(=O)c2cccc(C(F)(F)F)c2)c1` (stereo not drawn), the “activity change, negative = inhibition” value is -1.38%.

Take `CN(C(=O)c1ccc(NC(=O)Cc2cccc(NC(=O)C3CCCN(C(=O)c4ccccc4)C3)c2)cc1)C1CC1` (stereo not drawn): the “activity change, negative = inhibition” value was -1.13%.

For `COc1ccc(N2CCN(C(CNC(=O)COc3ccccc3)c3ccco3)CC2)cc1` (stereo not drawn), the “activity change, negative = inhibition” value was -5.99%. On to `O=C(c1ccc(=O)[nH]n1)N1CCN(S(=O)(=O)c2cccc(F)c2)CC1`, for which the “activity change, negative = inhibition” value is -3.38%. On to `O=C(N/C(=C/c1ccc(Br)cc1)C(=O)N1CCCC1)c1ccccc1F`, for which the “activity change, negative = inhibition” value was 0.325%.

In the case of `FC(F)(F)c1cnc(C(c2ccccn2)c2ncn[nH]2)c(Cl)c1` (stereo not drawn), the “activity change, negative = inhibition” value was -1.87%.

With `COc1cc2c3c(c1)/C(=C1/SC(NC(C)=O)=NC1=O)C(=O)N3C(C)(C)C=C2C`, the “activity change, negative = inhibition” value was -7.72%. Under `Cc1ccc(NC(=O)C2CC(=O)N(c3ccc4c5c(cccc35)CC4)C2)cc1` (stereo not drawn) stands -3.61%. As to `CCc1ccc(CN(C)Cc2nc(Cc3cccc(C(F)(F)F)c3)no2)nc1`, the “activity change, negative = inhibition” value was -6.49%.

Consider `CCn1c(C)c(C)c2cc(C(=O)N3CCCC3)ccc21`, for which the “activity change, negative = inhibition” value was -7.83%. As to `COc1ccc(C(=O)NCC(=O)OCC(=O)NCc2cccs2)cc1`, the “activity change, negative = inhibition” value was -4.01%.

Turning to `CCc1ccccc1OCC(=O)Nc1ccc(S(N)(=O)=O)cc1`, the “activity change, negative = inhibition” value was -6.55%. Regarding `Cn1cc(S(=O)(=O)N2CCCC2)cc1C(=O)NCCc1ccccc1`, the “activity change, negative = inhibition” value was -3.16%. Under `COc1ccc(CSCC(=O)Nc2ccc(S(=O)(=O)N3CCCCCC3)cc2)cc1` stands -11.3%; under `COc1cccc(OC)c1OCCN(C)C`, -5.82%.

`COc1cccc(CCNCc2ccc(SC)cc2)c1`: the “activity change, negative = inhibition” value was -2.97%. As for `O=C(NCc1cccnc1)c1cc(-c2ccccc2)on1`, the “activity change, negative = inhibition” value is -4.29%.

Turning to `CCOc1ccc(S(=O)(=O)N2CCN(C(=S)NCC3CCCO3)CC2)cc1` (stereo not drawn), the “activity change, negative = inhibition” value is 0.383%. Regarding `Cc1cccc2sc(NNC(=O)c3ccc(S(=O)(=O)N4CCCC(C)C4)cc3)nc12` (stereo not drawn), the “activity change, negative = inhibition” value was -12.8%. Under `CN(C)/C=C/C(=O)c1ccc([N+](=O)[O-])c(CS(=O)(=O)c2ccc(Cl)cc2)c1` stands -7.3%; under `Cc1cc(C)cc(N(C(=O)C(F)(F)F)C(C(=O)NC2CCCCC2)c2cccs2)c1` (stereo not drawn), -6.68%; under `Cc1ccc(C)c(C(=O)CN2C(=O)C(=O)N(C3CCCC3)C2=O)c1`, -9.13%.

With `CCc1cccc2c(C(=O)CN3C(=O)NC4(CCCCC4)C3=O)c[nH]c12`, the “activity change, negative = inhibition” value was 7.34%. For `O=c1oc2c(CN3CCOCC3)c(O)c(Cl)cc2c2c1CCCC2`, the “activity change, negative = inhibition” value was -3.73%. Then `CCCCCCCCSc1nnc(CSc2nc3nc(C)cc(C)n3n2)o1`, with -7.29%; and `CCc1ccccc1Nc1nc(-c2cccnc2)cs1`, with -0.984%. Take `CC1CCCCN1C(=O)CCS(=O)(=O)c1cccc2nonc12` (stereo not drawn): the “activity change, negative = inhibition” value is -2.59%. On to `CSc1ccc(NC(=O)Nc2ccc(C(=O)NCC(=O)O)cc2)cc1`, for which the “activity change, negative = inhibition” value was -4.74%.

In the case of `CCCCCCCCCCCCCCCC(=O)Nc1ccn(C2OC(CO)C(O)C2O)c(=O)n1` (stereo not drawn), the “activity change, negative = inhibition” value is -11.5%. Regarding `COc1ccc(-c2noc(CNC(=O)c3ccc4c(c3)OCO4)n2)cc1`, the “activity change, negative = inhibition” value was -5.61%.

Turning to `O=[N+]([O-])c1cc(C(F)(F)F)ccc1NCCc1c[nH]c2ccc(O)cc12`, the “activity change, negative = inhibition” value is -25.5%. For the compound `O=C(C(=O)N1CCCCCC1)c1c[nH]c2ccccc12`, the “activity change, negative = inhibition” value was -3.43%. Under `Nc1cc(OC(=O)c2ccc(F)cc2)nn1S(=O)(=O)c1ccccc1` stands -8.44%.

On to `COc1ccc(C2C(C#N)=C(N)N(c3ccccc3)C3=C2C(=O)CCC3)cc1Cn1cc([N+](=O)[O-])cn1` (stereo not drawn), for which the “activity change, negative = inhibition” value is -2.41%. For `COc1cc(/C=C2\SC(=S)N(NC(=O)c3ccccc3O)C2=O)ccc1O`, the “activity change, negative = inhibition” value was -2.04%.

In the case of `Cc1ccn2c(CNCCn3cccn3)c(C(=O)N3CCCCCC3)nc2c1`, the “activity change, negative = inhibition” value is -3.76%. Take `COc1cc2cncc(Cc3ccc(Cl)cc3)c2cc1OC`: the “activity change, negative = inhibition” value was 21.4%. In the case of `CC1(C)CC(=O)C(C(c2ccncc2)C2C(=O)CC(C)(C)CC2=O)C(=O)C1`, the “activity change, negative = inhibition” value is -5.11%. Regarding `CN1CCN(CCCN2c3ccccc3Sc3ccc(Cl)cc32)CC1`, the “activity change, negative = inhibition” value was -5.81%. Under `O=C(CSc1nncn1-c1cccnc1)N1CCOCC1` stands -0.342%; under `CN(Cc1cccc([N+](=O)[O-])c1)Cc1cccc2ccccc12`, -2.3%.

Consider `CC(=O)NNC(=S)Nc1cccc(F)c1`, for which the “activity change, negative = inhibition” value was -7.85%. Regarding `Cc1cccc(NC(=O)NNC(=O)c2ccc3ccccc3c2O)c1`, the “activity change, negative = inhibition” value was -20.9%. Take `Cc1ccc(SCCN2CCN(C)CC2)cc1`: the “activity change, negative = inhibition” value was -0.503%. As for `Cn1ncnc2c(=O)n(C)c(=O)nc1-2`, the “activity change, negative = inhibition” value was 5.7%. With `CN(C)c1cccc(NC(=O)c2ccco2)c1`, the “activity change, negative = inhibition” value is -6.62%. As to `COc1ccccc1NC(=O)c1ccc2c(c1)C(=O)N(c1ccccc1OC)C2=O`, the “activity change, negative = inhibition” value is -0.908%. As for `COCCCN1CN(S(=O)(=O)c2ccc(Cl)cc2)c2nc3ccccc3nc21`, the “activity change, negative = inhibition” value is -64.5%.

On to `CC1CCCC(C)N1CCCNC(=O)c1ccc2nc(N3CCOCC3)sc2c1` (stereo not drawn), for which the “activity change, negative = inhibition” value is 0.187%. For the compound `O=C(Nc1nc2ccc(SC(F)F)cc2s1)c1ccc(NS(=O)(=O)c2ccc(F)c(F)c2)cc1`, the “activity change, negative = inhibition” value is 1.67%.

`COc1ccc(C(=O)NNC(=O)C(=O)NCc2ccccc2)cc1`: the “activity change, negative = inhibition” value was 0.399%. `COc1ccc(OC)c(NC(=O)c2ccc(NC(C)=O)cc2)c1`: the “activity change, negative = inhibition” value was -6.61%.

Regarding `Cc1ccc(C)c(C(=O)C(C)OC(=O)c2cccn2C)c1` (stereo not drawn), the “activity change, negative = inhibition” value was 3.23%. As to `O=C(CN1C(=O)c2ccccc2C1=O)N(CCO)Cc1ccccc1`, the “activity change, negative = inhibition” value is -6.65%.
